Reference: PubChem BioAssay (Tox21)
A number with no mark means an inactive call. Where a call stands in place of a potency, no number is given. Calls of active or inactive are those of the source. Calls come from the whole dose curve; as a rule, active = well fitted activation curve with a large enough effect in the repeat runs; inconclusive = weak or mixed curves; inactive = flat fitted curve, though single readings scatter.

Assay: A CellTox Green Cytotoxicity Assay to monitor cytotoxicity in HepG2 cells - 0 hour (AID 1224882); note: nearly all actives have a fitted effect of over 35% in size
Conditions: CellTox Green fluorescence; series mostly up to 76.8 µM
Description: National Center for Advancing Translational Sciences [NCATS]
NIH Chemical Genomics Center [NCGC]
U.S. Environmental Protection Agency [EPA]
National Institutes of Environmental Health Sciences [NIEHS]
National Toxicology Program [NTP]
Cell-based models are critical for drug discovery. Determining the natural cytotoxic effects resulting from test compounds is an essential research activity. A CellTox Green Cytotoxicity Assay to monitor cytotoxicity in real time of continues cell culture during 40 hours of the compound treatment was used to screen Tox21 10K library compounds in HepG2 cells. CellTox Green Cytotoxicity Assay is a nonlytic, homogeneous, biofluorescent method to measure cytotoxicity in cell culture after experimental manipulation. The assay system uses a proprietary asymmetric cyanine dye that is excluded from viable cells but preferentially stains the dead cell's DNA. […] Viable cells produce no appreciable increases in fluorescence. Therefore, the fluorescence signal produced by the binding interaction with dead cell DNA is proportional to cytotoxicity.
The mixture of HepG2 cell suspension and reagents were dispensed at 600cells/6 ul/well in 1536-well tissue culture treated black solid bottom plates using a Multidrop dispenser. After the assay plates were incubated at a 37 C/5% CO2 incubator for 5 hours, 23 nL of compounds dissolved in DMSO, positive and negative controls was transferred to the assay plate by a pintool work station. The plates were incubated at 37 C for 40 hours. The fluorescence intensity were measured at 0h, 8h, 16h, 24h, 32h and 40h time points using ViewLux plate reader during compound treatment.

With `CCOC(=O)C1=C(C)NC(C)=C(C(=O)OC)C1c1cccc([N+](=O)[O-])c1` (stereo not given) as the compound, how does the Potency read?
The Potency was “inactive”.

Which Potency does the source give for `Nc1nc(CC(=O)O)cs1` here?
The Potency was “inactive”.

For `CC(C)(C)c1ccc(S)cc1`, which Potency is on record?
The Potency was “inactive”.

With `CC(=O)Nc1ccc(/C=N/NC(N)=S)cc1` as the compound, how does the Potency read?
The Potency was “inactive”.

Which Potency does the source give for `CCCCCCCCCCCCCCCC(=O)OC/C=C(C)/C=C/C=C(C)/C=C/C1=C(C)CCCC1(C)C` here?
The Potency was “inactive”.

Which Potency does the source give for `CC(C)NCC(O)c1cc(O)cc(O)c1` (stereo not given) here?
The Potency was “inactive”.

Which Potency does the source give for `O=C1CCCCCO1` here?
Its Potency is “inactive”.

With `Oc1ccc2c(c1)OCO2` as the compound, how does the Potency read?
The Potency was “inactive”.

With `Cc1ccc(C(N)=O)cc1N` as the compound, how does the Potency read?
The Potency was “inactive”.

Which Potency does the source give for `c1ccc(CNCc2ccccc2)cc1` here?
The Potency was “inactive”.

With `CN1CCC(=C2c3ccccc3C=Cc3ccccc32)CC1` as the compound, how does the Potency read?
The Potency was “inactive”.

For `NC(N)=NN=C(/C=C/c1ccc([N+](=O)[O-])o1)/C=C/c1ccc([N+](=O)[O-])o1`, which Potency is on record?
The Potency was “inactive”.

Which Potency does the source give for `CN1CCC(OC(c2ccccc2)c2ccccc2)CC1` here?
Its Potency is “inactive”.

With `CC(C)=CCCC(C)CC=O` (stereo not given) as the compound, how does the Potency read?
Its Potency is “inactive”.

Which Potency does the source give for `CCOC(=O)[C@H](CCc1ccccc1)N[C@H]1CCc2ccccc2N(CC(=O)O)C1=O` here?
Its Potency is “inactive”.

Which Potency does the source give for `Cc1ccc2c(ccc3ccccc32)c1` here?
Its Potency is “inactive”.

With `CN1CCC(=C2c3ccccc3CCc3sccc32)CC1` as the compound, how does the Potency read?
Its Potency is “inactive”.

With `Oc1ccc(O)c2c(O)cccc12` as the compound, how does the Potency read?
The Potency was “inactive”.

With `CCOC(=O)C1=NN(c2ccccc2)C(=O)C1` as the compound, how does the Potency read?
Its Potency is “inactive”.

With `C#CCOC(=O)[C@@H](C)Oc1ccc(Oc2ncc(Cl)cc2F)cc1` as the compound, how does the Potency read?
Its Potency is “inactive”.

With `CNS(=O)(=O)Cc1ccc2[nH]cc(CCN(C)C)c2c1` as the compound, how does the Potency read?
Its Potency is “inactive”.

Which Potency does the source give for `CN(C)CCCNCCCN` here?
Its Potency is “inactive”.

With `O=C(O)/C=C/c1cnc[nH]1` as the compound, how does the Potency read?
The Potency was “inactive”.

With `Cc1cccc(Oc2ccccc2)c1` as the compound, how does the Potency read?
Its Potency is “inactive”.

With `CC[C@H](C)[C@H](N)C(=O)O` as the compound, how does the Potency read?
Its Potency is “inactive”.

For `COC(Cc1ccccc1)OC`, which Potency is on record?
Its Potency is “inactive”.

Which Potency does the source give for `CCCCOc1ccc(CC(=O)NO)cc1` here?
The Potency was “inactive”.

For `CC(=O)N(O)CCCCCNC(=O)CCC(=O)N(O)CCCCCNC(=O)CCC(=O)N(O)CCCCCN`, which Potency is on record?
The Potency was “inactive”.

Which Potency does the source give for `CC[C@@H]1C[C@H](N(Cc2cc(C(F)(F)F)cc(C(F)(F)F)c2)C(C)=O)c2cc(C(F)(F)F)ccc2N1C(=O)OC(C)C` here?
The Potency was “inactive”.

Which Potency does the source give for `CC(=O)c1c(C)c([N+](=O)[O-])c(C(C)(C)C)c([N+](=O)[O-])c1C` here?
The Potency was “inactive”.

With `CC(C)(C)c1cc(CCC(=O)OCC(COC(=O)CCc2cc(C(C)(C)C)c(O)c(C(C)(C)C)c2)(COC(=O)CCc2cc(C(C)(C)C)c(O)c(C(C)(C)C)c2)COC(=O)CCc2cc(C(C)(C)C)c(O)c(C(C)(C)C)c2)cc(C(C)(C)C)c1O` as the compound, how does the Potency read?
Its Potency is “inactive”.

Which Potency does the source give for `N#Cc1c(F)cccc1F` here?
The Potency was “inactive”.

For `O=C(CCN1CCN2CCCC2C1)N1c2ccccc2Sc2ccc(Cl)cc21` (stereo not given), which cytotoxicity is on record?
Its cytotoxicity is 0.972% [at 15.8 µM].

Which Potency does the source give for `CCOc1cc(OCC)c(C(=O)CCC(=O)O)cc1OCC` here?
The Potency was “inactive”.

For `ClC(Cl)(Cl)c1ccc(C(Cl)(Cl)Cl)cc1`, which Potency is on record?
The Potency was “inactive”.

Which Potency does the source give for `C=C(C)C(=O)OCCOc1ccccc1` here?
Its Potency is “inactive”.

Which Potency does the source give for `O=[N+]([O-])c1cccc(Cl)c1Cl` here?
The Potency was “inactive”.

For `O=C(O)C1CCC(C(=O)O)CC1` (stereo not given), which Potency is on record?
Its Potency is “inactive”.

For `CCCCCCc1ccc(N)cc1`, which Potency is on record?
The Potency was “inactive”.

With `Cc1cccc(OCCOc2cccc(C)c2)c1` as the compound, how does the Potency read?
Its Potency is “inactive”.
